Test results as given in PubChem BioAssay (NCATS).
Results filed as inconclusive are left out. The source made the active and inactive calls. The call rests on the fitted dose curve; in most records, active means well fitted curve in the direction sought with a large enough effect; inconclusive means small, poorly fitted or top-dose-only effect, or another doubt; inactive means no such curve, though single readings can be large; an effect the other way counts as inactive or inconclusive.

Columns and labels:
[1] = HEK-293 Cancer Cell Toxicity qHTS against the NCATS CANVASS Library (AID 1347355); conditions: HEK-293 viability, CellTiter-Glo luminescence, 72 h; at 46.1 µM (top of the series); further: nearly all actives have a fitted effect of over 65% in size
Outline: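 Toxicity was measured as CellTiter-Glo luminescence after 72 h exposure to an 11-point compound series. Compound was added to 1000 cells/well 4 h after seeding.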

[2] = HPAF-II 24hr Apoptosis Induction qHTS against the NCATS CANVASS Library (AID 1347356); conditions: HPAF-II caspase-3/7 Caspase-Glo luminescence; series mostly up to 46.1 µM
Outline: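 Caspase-Glo 3/7 luminescence, read after 15 min room-temperature development, measures apoptosis in HPAF-II cells treated 24 h at 37 degrees C with an 11-point concentration series; 500 cells/well; doxorubicin control.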

[3] = HEK293 18hr Apoptosis Induction qHTS against the NCATS CANVASS Library (AID 1347357); conditions: HEK293 caspase-3/7 Caspase-Glo luminescence; series mostly up to 46.1 µM
Outline: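 Natural products applied to HEK293 for 18 hr; Caspase-Glo 3/7 readout.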

[4] = HPAF-II 12hr Apoptosis Induction qHTS against the NCATS CANVASS Library (AID 1347358); conditions: HPAF-II caspase-3/7 Caspase-Glo luminescence; series mostly up to 46.1 µM
Outline: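 Caspase-3/7 activation by DEVD-substrate luminescence (Caspase-Glo 3/7, 15 min, room temperature) after a 12-hour compound exposure in 11 concentrations, of HPAF-II pancreatic cells seeded at 500/well in DMEM with 10% FBS.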

[5] = HEK293 24hr Apoptosis Induction qHTS against the NCATS CANVASS Library (AID 1347359); conditions: HEK293 caspase-3/7 activation, Caspase-Glo luminescence; series mostly up to 46.1 µM
Outline: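 HEK293 cells (500/well, DMEM + 10% FBS) were exposed to compounds in an 11-point series for 24 hours at 37 degrees C, then caspase-3/7 activity was read by Caspase-Glo DEVD luciferase luminescence after 15 min.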

[6] = HPAF-II 18hr Apoptosis Induction qHTS against the NCATS CANVASS Library (AID 1347360); conditions: HPAF-II caspase-3/7 luminescence; series mostly up to 46.1 µM
Outline: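 Luminescent DEVD-substrate signal, proportional to caspase activity, is measured in HPAF-II cells after 18-hour treatment across a concentration series; doxorubicin serves as control.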

[7] = HEK293 12hr Apoptosis Induction qHTS against the NCATS CANVASS Library (AID 1347361); conditions: HEK293 caspase-3/7 Caspase-Glo luminescence; series mostly up to 46.1 µM
Outline: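 Luminescent caspase-3/7 signal, proportional to enzyme activity, was recorded from HEK293 cultures in DMEM + 10% FBS treated for 12 hours with titrated natural products (11 points). Doxorubicin (0.1nM - 4uM) served as control.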

[8] = test system: NAD(P)H diaphorase (Clostridium kluyveri); assay: Diaphorse counterscreen qHTS: Assay Interference Panel against the NCATS CANVASS Library (AID 1347362); conditions: Diaphorase enzyme, resazurin to resorufin fluorescence; series mostly up to 57.5 µM
Outline: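 Clostridium kluyveri diaphorase in PBS with 0.01% Tween-20 was preincubated 15 min at room temperature in the dark with compounds (11-point series). Resorufin fluorescence (ex 525/20, em 598/25) was read 5 min after adding resazurin/NADH.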

[9] = target: Luciferin 4-monooxygenase (Photinus pyralis) (UniProt P08659); assay: Firefly luciferase counterscreen qHTS: Assay Interference Panel against the NCATS CANVASS Library (AID 1347363); conditions: purified firefly luciferase, luminescence inhibition, 5 min; series mostly up to 57.5 µM
Chain of Luciferin 4-monooxygenase (Photinus pyralis) (P08659 whole entry, looked up): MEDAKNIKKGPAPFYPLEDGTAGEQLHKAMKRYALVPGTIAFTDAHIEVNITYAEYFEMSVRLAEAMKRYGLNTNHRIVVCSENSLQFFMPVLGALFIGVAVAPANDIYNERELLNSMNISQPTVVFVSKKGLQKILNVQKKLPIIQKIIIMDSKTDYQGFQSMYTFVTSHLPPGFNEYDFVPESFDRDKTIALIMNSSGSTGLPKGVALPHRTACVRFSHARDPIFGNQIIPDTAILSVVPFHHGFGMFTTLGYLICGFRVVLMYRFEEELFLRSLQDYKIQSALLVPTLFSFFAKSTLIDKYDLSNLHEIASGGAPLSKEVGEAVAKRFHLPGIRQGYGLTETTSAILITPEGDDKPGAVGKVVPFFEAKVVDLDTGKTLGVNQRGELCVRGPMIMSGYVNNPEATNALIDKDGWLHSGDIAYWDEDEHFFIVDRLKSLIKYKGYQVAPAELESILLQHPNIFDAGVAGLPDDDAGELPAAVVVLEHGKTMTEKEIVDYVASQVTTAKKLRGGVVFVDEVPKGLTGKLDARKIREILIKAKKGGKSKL
Outline: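 Purified P. pyralis luciferase was added to compounds (11-point series) preincubated 15 min at room temperature with substrate containing 0.013 mM D-luciferin and 0.013 mM ATP; luminescence was read after 5 min.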

[10] = KB-8-5-11 Cancer Cell Toxicity qHTS against the NCATS CANVASS Library (AID 1347364); conditions: KB-8-5-11 MDR cells viability, CellTiter-Glo, 72 h; at 46.1 µM (top of the series); further: nearly all actives have a fitted effect of over 75% in size
Outline: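 Viability read as CellTiter-Glo luminescence after 72 h at 37 °C, 5% CO2. 11-point compound series on 500 KB-8-5-11 cells/well in DMEM/10% FBS. Follow-up plating included 1 uM tariquidar in the medium.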

Measured: outcome

NCC(O)c1ccc(O)cc1 (stereo not given)
inactive: all assays above
